We go through eight compounds from PubChem BioAssay AID1039 (National Center for Advancing Translational Sciences (NCATS), 2008).

The source made the active and inactive calls. Where a call stands in place of a potency, no number is given. Calls follow the shape of the full dose curve.

The experiment in a line: Normal 2 Cell Viability Secondary Assay for qHTS Assay for Epigenetic Modulators. The note with it: Normal 2 bronchial epithelial viability, MTS, 4 days. The source says:
NIH Molecular Libraries Screening Centers Network [MLSCN] NIH Chemical Genomics Center [NCGC] MLSCN Grant: 1 X01 MH079860-01 Assay Provider: Elisabeth D. Martinez, University of Texas SW Medical Center NCGC Assay Overview: This secondary assay characterizes selected actives identified in the qHTS of the Locus Derepression (LDR) assay (PubChem AID 597). The LDR assay detects the derepression of a GFP reporter that is stably integrated in a region of the genome of murine c127i mammary cells that is presumably silenced. Compounds that cause derepression of the locus to express GFP are identified by enumerating GFP positive cells using a laser-scanning microplate cytometer. Selected LDR actives were assayed for killing of Normal 2, a patient-derived normal bronchial epithelial line matched to NSCLC 2, a nonsmall cell lung carcinoma line from the same patient. The Normal 2 line assays the cytoxicity of test compounds on normal lung cells. Normal 2 cell viability was measured using Cell Titer 96 AQueous One (Promega), an assay which detects the ability of metabolically active cells to reduce a tetrazolium salt substrate (MTS), into a soluble formazan product that can be measured by colorimetry.
NCGC Assay Protocol Summary Normal 2 cells were plated in 96-well flat bottom tissue culture dishes (Corning) and grown overnight at 37 C and 5% CO2, then treated with compounds, incubated 4 days, and assayed for viability using the Cell Titer 96 AQueous One kit (Promega) according to the manufacturer's protocol. Absorbance at 490 nm and 650 nm (reference) was measured by a Spectra Max (Molecular Devices). Data were normalized to the untreated control (100% viability). Each cell line was tested in one or two independent assays, each containing 4 or 8 replicates. For further details, see R.L. Johnson, W. Huang, A. Jadhav, C.P. Austin, J. Inglese, E.D. Martinez, A Quantitative High-Throughput Screen Identifies Potential Epigenetic Modulators of Gene Expression, Analytical Biochemistry (2007), doi: 10.1016/j.ab.2007.12.028
On the technique in general: Quantitative high-throughput screening tests each substance at several concentrations.
For the compound `O=C(CSc1cccc2cccnc12)NCc1ccccc1`, the compound was classed as inactive.

For the compound `O=Nc1ccc(O)c2ncccc12`, the Potency was 9 µM (active).

Turning to `CC(C)C(=O)NC(c1ccco1)c1ccc2cccnc2c1O` (stereo not drawn), the Potency was 10 µM (active).

Regarding `CC(C)C(=O)NC(c1ccc(N(C)C)cc1)c1ccc2cccnc2c1O` (stereo not drawn), the Potency was 5 µM (active).

As for `CN1C(=S)SC(c2ccccc2)N(C)C1c1ccccc1` (stereo not drawn), the outcome was inactive.

With `CC(C)C(=O)NC(c1ccco1)c1cc([N+](=O)[O-])c2cccnc2c1O` (stereo not drawn), the Potency was 2 µM (active).

`CC(/C=C/C(=O)NO)=C\[C@@H](C)C(=O)c1ccc(N(C)C)cc1`: the call was inactive.

For `O=C(CSc1cccc2cccnc12)N1CCCC1`, the call was inactive.
